# Assay results from PubChem BioAssay (Tox21).
# Records with an inconclusive call do not appear. Active and inactive are the calls of the source. Calls come from the whole dose curve; as a rule, active = well fitted cell-killing curve with a large enough effect in the repeat runs; inconclusive = weak or mixed curves, or effect the other way; inactive = flat fitted curve, though single readings scatter.
# Test: qHTS assay to identify small molecule antagonists of the constitutive androstane receptor (CAR) signaling pathway - cell viability counter screen (AID 1224837); note: nearly all actives have a fitted effect of over 45% in size
# Details: HepG2-CYP2B6-hCAR viability, CellTiter-Fluor, 23 h, co-treated with 50 nM CITCO; series mostly up to 92.4 µM; activity change, negative = cytotoxicity: at the top concentration
# Source text: National Center for Advancing Translational Sciences [NCATS]
# NIH Chemical Genomics Center [NCGC]
# U.S. Environmental Protection Agency [EPA]
# National Institutes of Environmental Health Sciences [NIEHS]
# National Toxicology Program [NTP]
# U.S. Food and Drug Administration [FDA]
# The constitutive androstane receptor (CAR) is a nuclear receptor which regulates multiple drug metabolizing enzymes (DMEs) and transporters. Activating CAR will generally increase the transcription and subsequent translation of CYP2B6 and CYP3A4. These two DMEs represent about 50% of the drug metabolizing potential in the body. When CAR is deactivated, the metabolizing potential in the body will decrease, subsequently increasing the toxicity in the body or lowering the therapeutic potential of a pro-drug. Recently, there have also been studies performed indicating CARs role in energy metabolism and cancer therapy. Therefore, inhibiting CARs activity could have a potential effect on diabetes and cancer. Identifying environmental toxins and compounds which modulate CAR, through the use of the Tox21 10K compound collection, will be an important step in determining the toxicity and potential therapeutic effects these factors will have on the human body. To differentiate true CAR antagonists from cytotoxic substances, the assay is multiplexed with a cell viability assay.
# Tox21 Assay Protocol Summary:
# A double-stable (hCAR and CYP2B6-2.2kb) transfected cell line, derived from human hepatoma (HepG2) cells, was utilized for the duration of the quantitative high-throughput screens. The HepG2-CYP2B6-hCAR cells were dispensed at 2500 cells/4 uL/well in 1536-well white solid bottom plates using a Multidrop Combi. After the assay plates were incubated at 37 C/5% CO2 for 4 hrs, 23 nL of compounds at 15 concentrations (from 5-48 columns) or positive control (from 1 to 4 columns) were transferred to the assay plates using a Pintool station. One uL of CITCO (final concentration = 50 nM) was added, using a Flying Reagent Dispenser, inside each well. After a 23 hr incubation period at 37 C/5% CO2, 1 uL of CellTiter-Fluor reagent was added into each well of the assay plates using a Flying Reagent Dispenser. The fluorescence intensity in the plates was then measured using a ViewLux plate reader.
# % is set by controls: 0 for no effect and ±100 for the full control effect.
row,SMILES,"activity change, negative = cytotoxicity"
1,CC(=O)[C@@]1(O)CC[C@H]2[C@@H]3C[C@H](C)C4=CC(=O)CC[C@]4(C)[C@H]3CC[C@@]21C,0.384% [at 42.5 µM] (inactive)
2,Nc1ccc(C(=O)Nc2ccccc2N)cc1,-20.3% [at 42.5 µM] (inactive)
3,CC1=CC(=O)/C(=C(/C)O)C(=O)O1,2.6% (inactive)
4,COc1ccccc1OC(=O)Oc1ccccc1OC,1.12% [at 42.5 µM] (inactive)
5,CCCC[C@H]1CN(CC2CCOCC2)C(=O)OC12CCN(C1(C)CCN(C(=O)c3c(C)ncnc3C)CC1)CC2,0.338% (inactive)
6,NCCCOCCOCCOCCCN,-17.9% (inactive)
7,O=C(/C=C/c1ccc(O)c(O)c1)O[C@@H]1C[C@](O)(C(=O)O)C[C@@H](O)[C@H]1O,-20.3% (inactive)
8,CCN(CC)C(C)=O,0.101% (inactive)
9,O=C(c1ccc(O)cc1)c1ccc(O)cc1,-13.8% (inactive)
10,CCCCCCCCCO,-1.24% (inactive)
11,CC(CN)CCCN (stereo not given),3.97% (inactive)
12,NC(=S)N/N=C/c1cccnc1,2.04% [at 42.5 µM] (inactive)
13,CCOc1ccc2[nH]cc(C(=O)NCc3ccccc3)c(=O)c2n1,-9.25% (inactive)
14,CCCCOCCOCCOCCOCCO,1.05% (inactive)
15,Oc1ccc2c(c1)OCO2,1.33% (inactive)
16,CC(C)NCC(O)c1cc(O)cc(O)c1 (stereo not given),0.0514% [at 42.5 µM] (inactive)
17,CCCCCCCCCC(=O)OCC,2.58% (inactive)
18,CCOC(=O)C1=C(C)NC(C)=C(C(=O)OC)C1c1cccc([N+](=O)[O-])c1 (stereo not given),-13.4% [at 42.5 µM] (inactive)
19,C[C@@H](C1=C(CCN(C)C)Cc2ccccc21)c1ccccn1,-17.9% [at 42.5 µM] (inactive)
20,COc1ccc(C(C)=O)cc1,3.09% (inactive)

row,SMILES,"activity change, negative = cytotoxicity"
1,O=C(NN1CCCC1)NS(=O)(=O)c1ccc(Cl)cc1,-1.86% [at 42.5 µM] (inactive)
2,CCCCCCCCCCCCCCCBr,-13.5% [at 42.5 µM] (inactive)
3,CN(C)CCCOc1nn(Cc2ccccc2)c2ccccc12,-21.2% [at 42.5 µM] (inactive)
4,CC(=O)O[C@@H]1C(=O)O[C@@H]2[C@H]1OC(=O)[C@@H]2OC(C)=O,-3.53% [at 42.5 µM] (inactive)
5,CCCc1ccccc1,4.68% (inactive)
6,NCc1ccccc1,7.31% (inactive)
7,CCOC(=O)CC(=O)c1cc(F)c(Cl)nc1Cl,-6.16% (inactive)
8,C=CC(C)(CCC=C(C)C)OC(=O)c1ccccc1 (stereo not given),1.21% (inactive)
9,CCOc1ccc(NC(=O)CC(C)=O)cc1,-1.45% (inactive)
10,CC(C)CCCCCCOC(=O)c1ccc(C(=O)OCCCCCCC(C)C)c(C(=O)OCCCCCCC(C)C)c1,2.01% (inactive)
11,O=C1c2cccc(O)c2C(=O)c2c(O)cc(CO)cc21,-7.37% (inactive)
12,CN1CCC(OC(c2ccccc2)c2ccccc2)CC1,-8.86% [at 42.5 µM] (inactive)
13,CCCCOC(O)CC (stereo not given),2.77% (inactive)
14,CC(C(=O)O)c1ccc(-c2ccccc2)c(F)c1 (stereo not given),7.95% (inactive)
15,c1ccc(CNCc2ccccc2)cc1,1.92% (inactive)
16,Cn1c(NCCN(CCO)CCCc2ccc([N+](=O)[O-])cc2)cc(=O)n(C)c1=O,0.31% [at 42.5 µM] (inactive)
17,NC1CCN(c2nc3c(cc2F)c(=O)c(C(=O)O)cn3-c2ccc(F)cc2F)C1 (stereo not given),-1.12% [at 42.5 µM] (inactive)
18,CCCCCCCCCC=O,-0.814% (inactive)
19,CN1CCN(C2=Nc3ccccc3Sc3ccc(Cl)cc32)CC1,-9.63% [at 42.5 µM] (inactive)
20,CC(C)(C)c1cc(CO)cc(C(C)(C)C)c1O,0.549% (inactive)
